Measurements reported in PubChem BioAssay (NCI).
Compounds without any hit were thinned out: in the full panel of roughly 83,000, 20% have a hit.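 Negative percent growth values reflect cell death: -40 means 40% of the cells present at the start died, and -100 means all died.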

What was measured:
Assay in all cases: NCI-60 one-dose screen, 48 h (100 = growth as untreated, 0 = no growth, -100 = all killed)
Details in all cases: 10 µM unless noted; active means growth percent below 10; inactive means the rest
NCI-H460 lung = test system: NCI-H460 lung
A549/ATCC NSCLC = test system: A549/ATCC NSCLC
786-0 renal = test system: 786-0 renal
DU-145 prostate = test system: DU-145 prostate
MALME-3M melanoma = test system: MALME-3M melanoma
RXF 393 renal = test system: RXF 393 renal
SF-295 CNS = test system: SF-295 CNS
UACC-257 melanoma = test system: UACC-257 melanoma
M14 melanoma = test system: M14 melanoma
SK-MEL-2 melanoma = test system: SK-MEL-2 melanoma
UO-31 renal = test system: UO-31 renal
A498 renal = test system: A498 renal
RPMI-8226 leukemia = test system: RPMI-8226 leukemia
OVCAR-5 ovarian = test system: OVCAR-5 ovarian
OVCAR-4 ovarian = test system: OVCAR-4 ovarian
HCC-2998 colon = test system: HCC-2998 colon
HOP-62 NSCLC = test system: HOP-62 NSCLC
SNB-19 CNS = test system: SNB-19 CNS
HL-60(TB) leukemia = test system: HL-60(TB) leukemia
T-47D breast = test system: T-47D breast

Measured: growth

O=C(N/N=C/c1ccc(N(CCCl)CCCl)cc1)c1cc(=O)[nH]c(=O)[nH]1
inactive: NCI-H460 lung 39% | A549/ATCC NSCLC 106% | 786-0 renal 83.2% | DU-145 prostate 91.4% | MALME-3M melanoma 101% | RXF 393 renal 95.2% | SF-295 CNS 87.2% | UACC-257 melanoma 101% | M14 melanoma 103% | SK-MEL-2 melanoma 109% | UO-31 renal 71.7% | A498 renal 93.7% | RPMI-8226 leukemia 86.7% | OVCAR-5 ovarian 134% | OVCAR-4 ovarian 109% | HCC-2998 colon 104%

CCCC(C)(C)c1ccc2c(c1)OC(C)(C)[C@@H]1CC=C(C)C[C@@H]21
inactive: HOP-62 NSCLC 90.4% | NCI-H460 lung 106% | A549/ATCC NSCLC 88.2% | 786-0 renal 98.8% | DU-145 prostate 108% | MALME-3M melanoma 93.6% | RXF 393 renal 108% | SF-295 CNS 101% | UACC-257 melanoma 93.1% | M14 melanoma 99.7% | SNB-19 CNS 103% | SK-MEL-2 melanoma 94.7% | UO-31 renal 79.8% | A498 renal 83.9% | HL-60(TB) leukemia 92.7% | RPMI-8226 leukemia 92.9% | OVCAR-5 ovarian 107% | OVCAR-4 ovarian 100% | T-47D breast 97.2% | HCC-2998 colon 109%

c1ccc(-c2ccc3ccccc3[o+]2)cc1
inactive: HOP-62 NSCLC 96.2% | NCI-H460 lung 97.2% | A549/ATCC NSCLC 90.8% | 786-0 renal 106% | DU-145 prostate 98.9% | MALME-3M melanoma 101% | RXF 393 renal 97.4% | SF-295 CNS 104% | UACC-257 melanoma 98% | M14 melanoma 96.8% | SNB-19 CNS 93.3% | SK-MEL-2 melanoma 88.8% | UO-31 renal 73.5% | A498 renal 109% | HL-60(TB) leukemia 89.7% | RPMI-8226 leukemia 86.4% | OVCAR-5 ovarian 103% | OVCAR-4 ovarian 90.5% | T-47D breast 75.6% | HCC-2998 colon 108%

O=S(=O)(O)c1ccc(-c2ccc([As](=O)(O)O)cc2)cc1
inactive: HOP-62 NSCLC 98.6% | A549/ATCC NSCLC 94.4% | 786-0 renal 103% | DU-145 prostate 110% | MALME-3M melanoma 101% | RXF 393 renal 117% | SF-295 CNS 101% | UACC-257 melanoma 93.6% | M14 melanoma 100% | SNB-19 CNS 97.7% | SK-MEL-2 melanoma 101% | UO-31 renal 89.1% | HL-60(TB) leukemia 102% | RPMI-8226 leukemia 102% | OVCAR-5 ovarian 106% | OVCAR-4 ovarian 99.4% | T-47D breast 89.5% | HCC-2998 colon 105%

CC(=O)Nc1ccc(Cc2ccc(NC(C)=O)cc2)cc1
inactive: HOP-62 NSCLC 94.1% | NCI-H460 lung 104% | A549/ATCC NSCLC 95% | 786-0 renal 101% | DU-145 prostate 130% | MALME-3M melanoma 103% | RXF 393 renal 89.4% | SF-295 CNS 108% | UACC-257 melanoma 99.1% | M14 melanoma 99.9% | SNB-19 CNS 121% | SK-MEL-2 melanoma 125% | UO-31 renal 78% | A498 renal 129% | HL-60(TB) leukemia 49.1% | RPMI-8226 leukemia 98.2% | OVCAR-5 ovarian 90.7% | OVCAR-4 ovarian 99% | T-47D breast 103% | HCC-2998 colon 116%

C#CC1(O)CCC2(C)C(CCC3C4CCC(=O)C4(C)CCC32)C1 (stereo not given)
inactive: HOP-62 NSCLC 94.3% | NCI-H460 lung 102% | A549/ATCC NSCLC 92% | 786-0 renal 97.4% | DU-145 prostate 109% | MALME-3M melanoma 103% | RXF 393 renal 110% | SF-295 CNS 94.1% | UACC-257 melanoma 93.9% | M14 melanoma 102% | SNB-19 CNS 95% | SK-MEL-2 melanoma 92% | UO-31 renal 86.8% | A498 renal 98.2% | HL-60(TB) leukemia 93.5% | RPMI-8226 leukemia 83.7% | OVCAR-5 ovarian 99.8% | OVCAR-4 ovarian 95.8% | T-47D breast 96.1% | HCC-2998 colon 106%

CC12CCC3C(CC=C4CC(O)CCC43C)C1C/C(=C\N1CCOCC1)C2=O (stereo not given)
inactive: NCI-H460 lung 108% | 786-0 renal 104% | DU-145 prostate 110% | MALME-3M melanoma 110% | RXF 393 renal 110% | SF-295 CNS 113% | UACC-257 melanoma 101% | M14 melanoma 112% | SNB-19 CNS 110% | SK-MEL-2 melanoma 106% | UO-31 renal 79.2% | HL-60(TB) leukemia 129% | RPMI-8226 leukemia 102% | OVCAR-5 ovarian 98.1% | OVCAR-4 ovarian 94.4% | T-47D breast 96% | HCC-2998 colon 114%

CSc1ccccc1NP1(=O)OCC(C)([N+](=O)[O-])CO1 (stereo not given)
inactive: NCI-H460 lung 101% | A549/ATCC NSCLC 95.9% | 786-0 renal 113% | DU-145 prostate 109% | MALME-3M melanoma 120% | RXF 393 renal 97.6% | SF-295 CNS 100% | UACC-257 melanoma 106% | M14 melanoma 101% | SNB-19 CNS 97.1% | SK-MEL-2 melanoma 112% | UO-31 renal 78.3% | A498 renal 110% | HL-60(TB) leukemia 56.7% | RPMI-8226 leukemia 111% | OVCAR-5 ovarian 93.7% | OVCAR-4 ovarian 105% | T-47D breast 96% | HCC-2998 colon 104%
